In PubChem BioAssay (NCATS):
Calls of active or inactive are those of the source. Calls follow the shape of the dose curve; as a rule, active = well fitted curve in the direction sought with a large enough effect; inconclusive = small, poorly fitted or top-dose-only effect, or effect the other way, or another doubt; inactive = no such curve, though single readings can be large or run the other way.

Test: qHTS of Nrf2 Activators: LOPAC Validation (AID 624149)
Conditions: Nrf2/ARE reporter cell assay; series mostly up to 46.1 µM
Method in brief: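 AREc32 cells carrying an ARE-driven firefly luciferase were grown overnight in OPTI-MEM with 5% FBS, then exposed to compounds for 24 hr at 37 deg C. Luciferase signal was read after 30 min with Steady-Glo at RT.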

Compound | outcome
O=C(Nc1ccc([N+](=O)[O-])cc1Cl)c1cc(Cl)ccc1O | inactive
OCCN1CCN(CCCN2c3ccccc3Sc3ccc(C(F)(F)F)cc32)CC1 | inactive
O=C(c1ccc(F)cc1)C1CCN(CCn2c(=O)[nH]c3ccccc3c2=O)CC1 | inactive
CCc1cccc2c3c([nH]c12)C(CC)(CC(=O)O)OCC3 (stereo not drawn) | inactive
CCCCc1oc2ccccc2c1C(=O)c1cc(I)c(OCCN(CC)CC)c(I)c1 | inactive
CCOC(=O)C(C)(C)Oc1ccc(Cl)cc1 | inactive
CCOC(=O)c1ncn2c1CN(C)C(=O)c1cc(F)ccc1-2 | inactive
COc1ccc(C2CNC(=O)C2)cc1OC1CCCC1 (stereo not drawn) | inactive
CC(C)Cc1ccc(C(C)C(=O)O)cc1 (stereo not drawn) | inactive
Cc1ccccc1N1C(=O)c2cc(S(N)(=O)=O)c(Cl)cc2NC1C (stereo not drawn) | inactive
Cc1ccc(C(=O)Nc2ccc(S(=O)(=O)O)c3cc(S(=O)(=O)O)cc(S(=O)(=O)O)c23)cc1NC(=O)c1cccc(NC(=O)Nc2cccc(C(=O)Nc3cc(C(=O)Nc4ccc(S(=O)(=O)O)c5cc(S(=O)(=O)O)cc(S(=O)(=O)O)c45)ccc3C)c2)c1 | inactive
CN1CCN2c3ccccc3Cc3ccccc3C2C1 (stereo not drawn) | inactive
Cn1c(=O)c2c(ncn2C)n(C)c1=O | inactive
O=c1c(-c2ccc(O)cc2)coc2cc(O)cc(O)c12 | inactive
CC1COc2c(N3CCN(C)CC3)c(F)cc3c(=O)c(C(=O)O)cn1c23 (stereo not drawn) | inactive
NC(CO)C(=O)NNCc1ccc(O)c(O)c1O (stereo not drawn) | inactive
COc1nc(C)nc(Cl)c1NC1=NCCN1 | inactive

Compound | outcome
CCC1(c2ccccc2)C(=O)NCNC1=O | inactive
NS(=O)(=O)c1cc2c(cc1Cl)NCNS2(=O)=O | inactive
COc1ccccc1N1CCN(CC(O)COc2cccc3ccccc23)CC1 (stereo not drawn) | inactive
COc1ccc2[nH]cc(CCNC(C)=O)c2c1 | inactive
COc1ccccc1OCCNCC(O)COc1cccc2[nH]c3ccccc3c12 (stereo not drawn) | inactive
O=C1Cc2cc(CCN3CCN(c4nsc5ccccc45)CC3)c(Cl)cc2N1 | inactive
Cn1ccc2cc3c(cc21)CCN3C(=O)Nc1cccnc1 | inactive
CCN1CCCC1CNC(=O)c1cc(S(=O)(=O)CC)c(N)cc1OC (stereo not drawn) | inactive
CCOC(=O)Nc1ccc(NCc2ccc(F)cc2)nc1N | inactive
COc1ccccc1OCC(O)CN1CCN(CC(=O)Nc2c(C)cccc2C)CC1 (stereo not drawn) | inactive
Nc1ccn([C@H]2CC[C@@H](CO)O2)c(=O)n1 | inactive
Cn1c(=O)c2[nH]cnc2n(C)c1=O | inactive
NC12CC3CC(CC(C3)C1)C2 | inactive
Clc1ccc2nsnc2c1NC1=NCCN1 | inactive
Clc1ccccc1C(c1ccccc1)(c1ccccc1)n1ccnc1 | inactive
CN(C)CCCN1c2ccccc2CCc2ccc(Cl)cc21 | inactive
